Data: PubChem BioAssay (EPA / NIEHS)
The source holds several records for some structures; these can differ, active in one and inactive in another. Activity calls are given as the source filed them. The calls were made as follows: active = hit-call score of the fitted dose curve at least 0.9, where 1 is the maximum; inactive = score below 0.9.

What was measured:
Details in all cases: mRNA level, 48 h; actives raise or lower the signal
[1] = read-out: Forkhead box O3 (FOXO3), FOXO3 (gene 2309); experiment: LTEA_HepaRG_FOXO3: Life Technologies and Expression Analysis (LTEA) Assay for Forkhead box O3 (FOXO3) using HepaRG (AID 2283459)
Outline: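 Differentiated human HepaRG cells in serum-free induction medium were exposed in duplicate for 48 h to eight half-log concentrations up to 100 uM in 0.5% DMSO. FOXO3 mRNA was quantified by qRT-PCR, normalized to ACTB, GAPDH and POLR2A, with bidirectional fitting versus DMSO.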

[2] = read-out: ABC Transporter (ABCB1), ABCB1 (gene 5243); experiment: LTEA_HepaRG_ABCB1: Life Technologies and Expression Analysis (LTEA) Assay for ABC Transporter (ABCB1) using HepaRG (AID 2283460)
Outline: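 Differentiated human HepaRG cells, plated 48 h then switched to serum-free induction medium, were exposed in duplicate to eight half-log concentrations up to 100 uM in 0.5% DMSO for 48 h. ABCB1 mRNA was measured by TaqMan qRT-PCR, normalized to ACTB/GAPDH/POLR2A.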

[3] = read-out: growth arrest and DNA damage 45 (GADD45B), GADD45B (gene 4616); experiment: LTEA_HepaRG_GADD45B: Life Technologies and Expression Analysis (LTEA) Assay for growth arrest and DNA damage 45 (GADD45B) using HepaRG (AID 2283461)
Outline: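 Differentiated HepaRG cells, plated 48 h then switched to serum-free induction medium, were exposed 48 h in duplicate to eight half-log concentrations from 100 uM in 0.5% DMSO; mRNA quantified by qRT-PCR, normalized to ACTB/GAPDH/POLR2A, bidirectional fit versus DMSO.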

[4] = read-out: ABC Transporter (ABCC3), ABCC3 (gene 8714); experiment: LTEA_HepaRG_ABCC3: Life Technologies and Expression Analysis (LTEA) Assay for ABC Transporter (ABCC3) using HepaRG (AID 2283462)
Outline: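 HepaRG cells in serum-free induction medium were exposed for 48 h in duplicate to 8-point half-log concentrations topping at 100 uM in 0.5% DMSO. ABCC3 mRNA was measured by qRT-PCR normalized to ACTB, GAPDH and POLR2A, with bidirectional fitting versus DMSO.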

[5] = read-out: ABC Transporter (ABCB11), ABCB11 (gene 8647); experiment: LTEA_HepaRG_ABCB11: Life Technologies and Expression Analysis (LTEA) Assay for ABC Transporter (ABCB11) using HepaRG (AID 2283463)
Outline: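 Differentiated human HepaRG cells were exposed for 48 h in serum-free induction medium to eight half-log concentrations up to 100 uM in 0.5% DMSO. ABCB11 mRNA was quantified by qRT-PCR, normalized to ACTB, GAPDH and POLR2A, and fitted bidirectionally versus DMSO.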

[6] = read-out: Broad substrate specificity ATP-binding cassette transporter ABCG2 (Homo sapiens) (UniProt Q9UNQ0); experiment: LTEA_HepaRG_ABCG2: Life Technologies and Expression Analysis (LTEA) Assay for ABC Transporter (ABCG2) using HepaRG (AID 2283465)
Outline: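 Differentiated HepaRG cells in serum-free induction medium were exposed for 48 h, in duplicate, to eight half-log concentrations up to 100 uM in 0.5% DMSO. ABCG2 mRNA was measured by TaqMan qRT-PCR, normalized to ACTB, GAPDH and POLR2A, and fitted bidirectionally versus DMSO.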

[7] = read-out: ATP-citrate lyase (ACLY), ACLY (gene 47); experiment: LTEA_HepaRG_ACLY: Life Technologies and Expression Analysis (LTEA) Assay for ATP-citrate lyase (ACLY) using HepaRG (AID 2283466)
Outline: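 Differentiated human HepaRG cells in serum-free induction medium exposed 48 h, in duplicate, to eight half-log concentrations from 100 uM top in 0.5% DMSO; ACLY mRNA measured by qRT-PCR, normalized to ACTB, GAPDH, POLR2A, fitted bidirectionally versus DMSO.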

[8] = read-out: Peroxisomal acyl-coenzyme A oxidase 1 (ACOX1) gene, ACOX1 (gene 51); experiment: LTEA_HepaRG_ACOX1: Life Technologies and Expression Analysis (LTEA) Assay for Peroxisomal acyl-coenzyme A oxidase 1 (ACOX1) gene using HepaRG (AID 2283467)
Outline: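 Differentiated human HepaRG cells were exposed in duplicate for 48 h in serum-free induction medium to eight half-log concentrations up to 100 uM in 0.5% DMSO. ACOX1 mRNA was then quantified by TaqMan qRT-PCR, normalized to ACTB, GAPDH and POLR2A.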

[9] = read-out: Alkaline Phosphatase, Placental (ALPP) gene, ALPP (gene 250); experiment: LTEA_HepaRG_ALPP: Life Technologies and Expression Analysis (LTEA) Assay for Alkaline Phosphatase, Placental (ALPP) gene using HepaRG (AID 2283468)
Outline: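 Differentiated human HepaRG cells were plated and cultured 48 h, then exposed in duplicate for 48 h in serum-free induction medium to eight half-log concentrations from 100 uM in 0.5% DMSO. ALPP mRNA was measured by TaqMan qRT-PCR, normalized to ACTB, GAPDH, POLR2A.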

[10] = read-out: Bcl-2 (BAD) gene, BAD (gene 572); experiment: LTEA_HepaRG_BAD: Life Technologies and Expression Analysis (LTEA) Assay for Bcl-2 (BAD) gene using HepaRG (AID 2283469)
Outline: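 Differentiated human HepaRG cells in serum-free induction medium were exposed in duplicate for 48 h to eight concentrations (top 100 uM, half-log steps, 0.5% DMSO). BAD mRNA was quantified by qRT-PCR normalised to ACTB, GAPDH and POLR2A, with bidirectional fitting versus DMSO.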

Broad substrate specificity ATP-binding cassette transporter ABCG2 (Homo sapiens), sequence (Q9UNQ0 whole entry, looked up): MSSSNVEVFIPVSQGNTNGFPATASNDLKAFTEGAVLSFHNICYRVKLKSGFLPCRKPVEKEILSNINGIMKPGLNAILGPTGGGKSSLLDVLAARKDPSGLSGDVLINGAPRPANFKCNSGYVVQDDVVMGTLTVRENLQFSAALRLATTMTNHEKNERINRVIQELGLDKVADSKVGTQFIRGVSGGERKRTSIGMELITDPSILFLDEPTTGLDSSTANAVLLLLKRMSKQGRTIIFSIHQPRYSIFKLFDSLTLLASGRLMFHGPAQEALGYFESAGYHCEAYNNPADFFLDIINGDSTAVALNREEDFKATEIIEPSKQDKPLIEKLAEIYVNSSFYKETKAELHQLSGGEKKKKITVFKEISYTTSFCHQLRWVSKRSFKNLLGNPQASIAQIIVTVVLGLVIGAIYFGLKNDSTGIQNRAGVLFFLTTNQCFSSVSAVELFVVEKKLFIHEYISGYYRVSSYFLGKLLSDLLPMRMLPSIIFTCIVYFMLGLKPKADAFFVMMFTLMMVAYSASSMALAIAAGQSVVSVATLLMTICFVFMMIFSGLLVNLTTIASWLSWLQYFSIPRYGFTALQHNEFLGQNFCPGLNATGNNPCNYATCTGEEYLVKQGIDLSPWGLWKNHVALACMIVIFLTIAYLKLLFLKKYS

SMILES	outcome [1]	outcome [2]	outcome [3]	outcome [4]	outcome [5]	outcome [6]	AC50 [7]	outcome [8]	outcome [9]	outcome [10]	AC50 [1]	AC50 [2]	AC50 [3]	AC50 [4]	AC50 [5]	AC50 [6]	AC50 [8]	outcome [7]	AC50 [9]	AC50 [10]
ClC1(Cl)C2(Cl)C3(Cl)C4(Cl)C(Cl)(Cl)C5(Cl)C3(Cl)C1(Cl)C5(Cl)C24Cl (configuration not stated)	inactive	inactive	inactive	inactive	inactive	inactive	5.15 µM (active)	inactive	inactive	inactive										
O=[N+]([O-])c1ccc(O)c([N+](=O)[O-])c1							4.2 µM (active)		inactive	inactive	28.8 µM (active)	13.6 µM (active)	50 µM (active)	12.4 µM (active)	12.4 µM (active)	12.4 µM (active)	13.3 µM (active)			
CCC(=O)C(CC(C)N(C)C)(c1ccccc1)c1ccccc1 (configuration not stated)	inactive	inactive	inactive		inactive	inactive		inactive	inactive	inactive				36.2 µM (active)				inactive		
CC(C)(C)c1cc(O)ccc1O	inactive	inactive	inactive		inactive	inactive		inactive	inactive	inactive								inactive		
O=C(O)C(F)(F)C(F)(F)C(F)(F)C(F)(F)C(F)(F)C(F)(F)C(F)(F)C(F)(F)C(F)(F)C(F)(F)F		inactive	inactive	inactive		inactive		inactive	inactive	inactive	47.8 µM (active)				13.7 µM (active)			inactive		
CCOP(=S)(OCC)SCSP(=S)(OCC)OCC	inactive	inactive		inactive	inactive	inactive	78.7 µM (active)	inactive	inactive	inactive			0.0743 µM (active)							
CCCCCCCCc1ccc(O)cc1	inactive	inactive	inactive	inactive	inactive	inactive		inactive	inactive	inactive								inactive		
O=c1[nH]c(=O)[nH]c(=O)[nH]1	inactive	inactive	inactive	inactive	inactive	inactive		inactive	inactive	inactive								inactive		
CC(=O)[O][Hg][c]1ccccc1			inactive			inactive	23.3 µM (active)				14.5 µM (active)	24.1 µM (active)		13 µM (active)	1.22 µM (active)		15.2 µM (active)		0.646 µM (active)	12.7 µM (active)
O=C(O)C(Cl)(Cl)Cl	inactive	inactive	inactive	inactive	inactive	inactive		inactive	inactive	inactive								inactive		
CCC(C)(C)c1ccc(O)c(C(C)(C)CC)c1	inactive	inactive	inactive	inactive	inactive	inactive		inactive	inactive	inactive								inactive		
Cn1sc(Cl)cc1=O	inactive	inactive	inactive	inactive	inactive	inactive		inactive	inactive	inactive								inactive		
C[C@@H]1C[C@@H]([C@H](O)CC2CC(=O)NC(=O)C2)C(=O)[C@@H](C)C1							9.23 µM (active)				34.3 µM (active)	83.5 µM (active)	22.3 µM (active)	0.921 µM (active)	4.26 µM (active)	10.4 µM (active)	50 µM (active)		73.8 µM (active)	
COc1cc(-c2ccc(N)c(OC)c2)ccc1N	inactive	inactive	inactive	inactive	inactive	inactive		inactive	inactive	inactive		50 µM (active)	50 µM (active)		71.5 µM (active)	25 µM (active)		inactive		
ClCC(Cl)CCl	inactive	inactive	inactive	inactive	inactive	inactive		inactive	inactive	inactive								inactive		
CC(C)(c1ccccc1)c1ccc(O)c(C(C)(C)c2ccccc2)c1	inactive		inactive	inactive					inactive	inactive		22.1 µM (active)			43.1 µM (active)	36.2 µM (active)	50 µM (active)	inactive		

SMILES	outcome [1]	outcome [2]	outcome [3]	outcome [4]	outcome [5]	outcome [6]	AC50 [7]	outcome [8]	outcome [9]	outcome [10]	AC50 [1]	AC50 [2]	AC50 [3]	AC50 [4]	AC50 [5]	AC50 [6]	AC50 [8]	outcome [7]	AC50 [9]	AC50 [10]
C[C@]12CCC(=O)C[C@@H]1CC[C@@H]1[C@@H]2CC[C@]2(C)[C@@H](O)CC[C@@H]12	inactive	inactive	inactive	inactive		inactive		inactive	inactive	inactive					50 µM (active)			inactive		
O=C(O)C(F)(F)C(F)(F)C(F)(F)C(F)(F)C(F)(F)C(F)(F)F	inactive		inactive	inactive	inactive	inactive		inactive	inactive	inactive		0.101 µM (active)						inactive		
CCOP(=S)(OCC)Oc1nc(Cl)c(Cl)cc1Cl	inactive	inactive	inactive	inactive	inactive	inactive		inactive	inactive	inactive								inactive		
CC12CC1(C)C(=O)N(c1cc(Cl)cc(Cl)c1)C2=O (configuration not stated)	inactive		inactive	inactive		inactive			inactive	inactive		8.58 µM (active)			6.92 µM (active)		13.1 µM (active)	inactive		
Oc1cccc2cccnc12	inactive	inactive	inactive	inactive	inactive	inactive		inactive	inactive	inactive								inactive		
CC(C)(C)CC(C)(C)c1ccc(O)cc1	inactive	inactive	inactive	inactive	inactive	inactive		inactive	inactive	inactive								inactive		
NC(=O)O	inactive	inactive	inactive	inactive	inactive	inactive		inactive	inactive	inactive								inactive		
C=C(C)C(=O)[O][Sn]([CH2]CCC)([CH2]CCC)[CH2]CCC	inactive		inactive					inactive		inactive		3.08 µM (active)		3.06 µM (active)	2.02 µM (active)	0.917 µM (active)		inactive	1.58 µM (active)	
Cc1ccccc1N	inactive	inactive	inactive	inactive	inactive	inactive		inactive	inactive	inactive								inactive		
C=CC(=O)OCCCCCC(C)C	inactive	inactive	inactive	inactive	inactive	inactive		inactive	inactive	inactive								inactive		
CC(C)(OO)c1ccccc1	inactive	inactive	inactive	inactive	inactive	inactive		inactive	inactive	inactive								inactive		
O=C1C2(Cl)C3(Cl)C4(Cl)C(Cl)(Cl)C5(Cl)C3(Cl)C1(Cl)C5(Cl)C24Cl (configuration not stated)					inactive		93.1 µM (active)			inactive	93.2 µM (active)	91.8 µM (active)	93 µM (active)	92.7 µM (active)		15.8 µM (active)	0.0893 µM (active)		26.7 µM (active)	
CCN1CCC2(CC1)COc1cc3c(cc12)N(C(=O)c1ccc(-c2ccc(-c4nnc(C)o4)cc2C)cc1)CC3					inactive	inactive	21.5 µM (active)		inactive	inactive	17.4 µM (active)	17.4 µM (active)	12.5 µM (active)	71.6 µM (active)			30.2 µM (active)			
O=C(Nc1ccc2[nH]ccc2c1)c1cc2cc(F)ccc2n1Cc1cccc(F)c1	inactive		inactive	inactive						inactive		90.3 µM (active)			38.1 µM (active)	32.2 µM (active)	63.1 µM (active)	inactive	14.4 µM (active)	
CN(C)N=O	inactive	inactive	inactive	inactive	inactive	inactive		inactive	inactive	inactive								inactive		
